Our source for the inhibition values is ChEMBL document CHEMBL3433997, “St. Jude Leishmania screening dataset” (2016).

In the experiment the target is Solute carrier family 2, facilitated glucose transporter member 1 (Homo sapiens) (UniProt P11166). In words: ST_JUDE_LEISH: Cytotoxicity at 2uM final concentration against transgenic Leishmania Mexicana promastigotes LmGLUT1 that are glucose transport deficient and complemented with the human glucose transporter GLUT1. Activity is measured by DNA content using SYBR green in vitro. Format: functional.
Solute carrier family 2, facilitated glucose transporter member 1 (Homo sapiens), sequence (P11166 whole entry): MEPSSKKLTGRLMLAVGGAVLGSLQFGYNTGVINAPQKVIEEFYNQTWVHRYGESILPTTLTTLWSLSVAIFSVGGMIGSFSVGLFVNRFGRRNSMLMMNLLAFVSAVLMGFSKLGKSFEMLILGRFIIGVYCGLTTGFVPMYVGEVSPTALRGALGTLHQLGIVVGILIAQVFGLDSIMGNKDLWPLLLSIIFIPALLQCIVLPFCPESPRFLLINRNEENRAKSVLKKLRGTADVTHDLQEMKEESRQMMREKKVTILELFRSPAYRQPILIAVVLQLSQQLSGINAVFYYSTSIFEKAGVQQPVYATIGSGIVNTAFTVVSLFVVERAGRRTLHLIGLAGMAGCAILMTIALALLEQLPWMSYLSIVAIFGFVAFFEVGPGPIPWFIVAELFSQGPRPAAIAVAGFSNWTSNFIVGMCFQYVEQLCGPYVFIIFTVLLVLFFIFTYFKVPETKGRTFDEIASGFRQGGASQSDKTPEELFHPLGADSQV
Take `Cc1cc(N[C@@H](Cc2ccccc2)C(=O)NCc2cccc(F)c2)nc(NCC2CCCCC2)n1`: the inhibition was -0.17%.

For the compound `Fc1ccc(C=NNc2nc3ccccc3[nH]2)cc1`, the inhibition is 16.4%.

`CNC(=O)c1ccccc1Nc1cc(Nc2cc(OC)ccn2)ncc1Cl`: the inhibition was 5.77%.

For the compound `CN(C)CC(=O)Nc1cccc(Nc2nccc(NCC(O)c3ccccc3)n2)c1` (stereo not given), the inhibition was 1.36%.

Take `CCn1c(-c2nonc2N)nc2c(-c3cccc(NC(=O)Nc4cccc(C(F)(F)F)c4)c3)ncc(OCCCN)c21`: the inhibition came to 2.47%.

For `CCn1c(-c2ccccc2)cc2nnc3ccccc3c21`, the inhibition was found to be 6.68%.

In the case of `Cc1csc2nc(C(C)c3ccc(NC(=O)c4cccs4)cc3)oc(=O)c12` (stereo not given), the inhibition came out at 1.03%.

`Cc1cccc2nc(-c3cccc(-c4cccc(NC(=O)CNC(=O)c5ccc(O)cc5)c4)c3)[nH]c12`: the inhibition turned out to be 0.25%.

Consider `COc1ccc2nccc([C@@H](O)CN3CCC(NCCOc4cccc(C(F)(F)F)c4Cl)CC3)c2c1`, for which the inhibition was 11.3%.

`CC(C)N1CCN(c2ccc(OCCCCN3CCN(c4cccc(Cl)c4Cl)CC3)c(C(F)(F)F)c2)CC1`: the inhibition is -0.92%.

With `Cc1cccc(-c2nn(-c3ccccc3)c3[nH]c(=O)c(CN4CCSCC4)cc23)c1`, the inhibition was -2.69%.

Consider `Cc1cc(-c2nc3cncc(-c4cccc(CN5CCCC5Cc5cccnc5)c4)c3n2C)nn1C` (stereo not given), for which the inhibition is -1.04%.

Take `O=C(NCCCCCN1CCC(c2c[nH]c3ccccc23)CC1)Nc1cccc(Br)c1`: the inhibition came out at 8.56%.

As to `Cc1[nH]c(C)c(-c2ccc(OCc3ccccc3)cc2)c(=O)c1Br`, the inhibition was 5.62%.

As to `Cc1[nH]n(-c2cccc(C(F)(F)F)c2)c(=O)c1-c1ccc(Cl)cc1`, the inhibition is 3.56%.

For `O=C(Nc1ccc(C(F)(F)F)cc1)c1ccc(NCCCN2CCCCCC2)c([N+](=O)[O-])c1`, the inhibition amounted to 5.54%.

Regarding `N#Cc1ccc(CN2CCCN(Cc3cccc(NC(=O)c4ccc(-c5ccccc5)cc4)c3)CC2)cc1`, the inhibition is 1.73%.

Turning to `CCN(CC)S(=O)(=O)c1ccc(C(C)NC(=O)c2ccccc2COc2ccccc2)cc1` (stereo not given), the inhibition was found to be 6.67%.

As for `CCc1cn(C)c2c(N3CCCC3=O)cc(C(=O)N[C@@H](Cc3ccccc3)[C@H](O)CNC3CCCCC3)cc12`, the inhibition is 10.2%.

On to `O=C(NCCNc1ccnc2cc(Cl)ccc12)c1ccccc1F`, for which the inhibition was -1.91%.

With `CC(C)(CNC(=O)C1CCN(CCOCc2ccccc2)CC1)c1nc(-c2ccc(Cl)c(O)c2)c(-c2ccncc2)[nH]1`, the inhibition was 1.22%.

Consider `NC(=O)c1cccc(CNC(=O)NC[C@H]2CN(Cc3ccc(Cl)c(Cl)c3)CCO2)c1`, for which the inhibition worked out at 7.5%.

For the compound `O=C1OC(c2ccccc2)(c2ccccc2)CN1C1CCN(Cc2ccc(O)c(Cl)c2)C1` (stereo not given), the inhibition amounted to 1.71%.

Regarding `Cc1ccc(-n2c(=O)c3cccnc3n2CC(=O)Nc2cccc(C)c2C)cc1`, the inhibition turned out to be 8.07%.

Take `CN(CCc1ccccc1)c1ncc(-c2cccc(CNCCC3CCCN3C)c2)cn1` (stereo not given): the inhibition turned out to be 111%.

Turning to `Cc1nc(N)nc(N)c1OCCCCCCOc1ccccc1`, the inhibition was determined as 2.38%.

`COc1cc2nc(NCCCO)nc(Nc3ccc(Oc4ccccc4)cc3)c2cc1OC`: the inhibition worked out at 6.51%.

With `C=CCOC(=O)N1CCC(CNCc2ccc(-c3cccc(-c4nc5ccccc5[nH]4)c3)cc2)C1` (stereo not given), the inhibition stood at 3.24%.

For the compound `CN(CCCCCNC(=O)/C=C/c1ccc(Cl)c(Cl)c1)CCc1c[nH]c2ccccc12`, the inhibition worked out at 20.6%.

Take `Cc1cccc2nc(-c3ccc(-c4cccc(NC(=O)c5cncn5C)c4)s3)[nH]c12`: the inhibition was 0.66%.

For `COC(=O)c1cccc(CNCc2cccc(-c3csc(-c4nc5ccccc5[nH]4)c3)c2)c1`, the inhibition worked out at 9.3%.

For the compound `O=C(/C=C/c1ccc(Cl)c(Cl)c1)NC1CCC(CN2CCC(c3nc4cccnc4[nH]3)CC2)CC1` (stereo not given), the inhibition turned out to be 1.77%.

As to `CCn1cc(CN2C(=O)C(c3ccccc3)(c3ccccc3)N=C2N)cn1`, the inhibition is 1.83%.

In the case of `Cc1cccc2nc(-c3cccc(-c4cccc(NC(=O)c5cccnc5Cl)c4)c3)[nH]c12`, the inhibition was found to be 1.25%.

Turning to `O=C(Nc1ccc(OC2CCN(Cc3ccc(F)cc3)CC2)c(Cl)c1)c1cccs1`, the inhibition was found to be 2.99%.

Consider `CC(C)CCN(Cc1cncn1Cc1cccc(C(F)(F)F)c1)C(=O)c1ccccc1C#N`, for which the inhibition is -3.54%.

Regarding `Cc1cc(-c2ccc(CNC3Cc4ccccc4C3)cc2)ccc1S(=O)(=O)NCCN1CCCC1`, the inhibition is 30.9%.

`Cc1cc(N[C@@H](Cc2ccccc2)C(=O)NCc2cccc(F)c2)nc(Nc2ccccc2)n1`: the inhibition worked out at 6.85%.

For `O=c1cc(NCCCNCc2cc(F)cc(C(F)(F)F)c2)[nH]c2ccccc12`, the inhibition was -0.27%.

With `O=C(Nc1ccc(Cl)cc1)Nc1ccc2c(c1)N1CCN=C1S2`, the inhibition is -0.81%.
